Consider 38 compounds from PubChem BioAssay (NCATS).

Structures are written as SMILES. Results filed as inconclusive are left out. A call without a number means that no potency is given here. Values without a mark were called inactive. Active and inactive are the calls of the source. The call rests on the fitted dose curve; in most records, active means well fitted inhibition curve with a large enough effect; inconclusive means small, poorly fitted or top-dose-only effect; inactive means flat fitted curve, though single readings scatter. *1 amine or outer side, *2 acyl side, *3 side chain or, on linkers, in order; H or OH if unused. Where a SMILES comes first, the peptide text is derived from it. Bridges are numbered along the chain shown (N, C = ends). X6 = O=C(CCC[*:2])[*:1]

Chain of Phospholipid hydroperoxide glutathione peroxidase GPX4 (Homo sapiens) (P36969 whole entry, looked up): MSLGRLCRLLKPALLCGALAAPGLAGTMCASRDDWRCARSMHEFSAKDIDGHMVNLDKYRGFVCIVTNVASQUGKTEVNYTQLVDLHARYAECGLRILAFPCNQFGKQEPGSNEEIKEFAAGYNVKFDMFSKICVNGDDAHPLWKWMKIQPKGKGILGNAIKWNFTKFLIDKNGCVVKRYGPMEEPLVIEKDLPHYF

For this test, the target named is Phospholipid hydroperoxide glutathione peroxidase GPX4 (Homo sapiens) (UniProt P36969). Put plainly: Primary qHTS Assay for Inhibitors of Recombinant Selenoprotein Glutathione Peroxidase 4 (GPX4) (AID 1845192). Further: nearly all actives have a fitted effect of over 65% in size. To be noted: recombinant GPX4, GR-coupled NADPH fluorescence, 15 min; series mostly up to 50 µM. The gist of the method:
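GR-coupled assay: recombinant GPX4 preincubated 30 min with compound at room temperature; final 200 nM GPX4, 1 mM GSH, 0.5 mM cumene hydroperoxide, 0.5 mM NADPH, 100 nM GR, 0.01% BSA, pH 7.5 Tris. NADPH fluorescence (340/450 nm) read at 0 and 15 min.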
In the case of `C[C@@H]1O[C@@H](O[C@H]2[C@H](O[C@H]3CC[C@@]4(C)C(CC[C@]5(C)C4CC=C4C6CC(C)(C)CC[C@]6(C(=O)O[C@@H]6O[C@H](CO[C@@H]7O[C@H](CO)[C@@H](O[C@@H]8O[C@@H](C)[C@H](O)[C@@H](O)[C@H]8O)[C@H](O)[C@H]7O)[C@@H](O)[C@H](O)[C@H]6O)CC[C@]45C)[C@]3(C)CO)OC[C@H](O)[C@@H]2O)[C@H](O)[C@H](O)[C@H]1O` (stereo partly drawn), the activity change, negative = inhibition is -7.52% [at 9.73 µM]. Turning to `C[C@@H]1O[C@@H](O[C@H]2[C@H](O[C@H]3CC[C@@]4(C)C(CC[C@]5(C)C4CC=C4[C@@H]6CC(C)(C)CC[C@]6(C(=O)O)CC[C@]45C)[C@]3(C)CO)OC[C@H](O)[C@@H]2O)[C@H](O)[C@H](O[C@@H]2OC[C@@H](O)[C@H](O)[C@H]2O)[C@H]1O` (stereo partly drawn), the Potency result is “inactive”.

Consider `CCOC(=O)[C@H](CCc1ccccc1)CC1(C(=O)N[C@H]2CCc3ccccc3N(CC(=O)O)C2=O)CCCC1`, for which the Potency result is “inactive”. Same read-out and setting: the result for `CC(=O)O[C@@H]1[C@H]2[C@@H](OC(=O)c3ccccc3)[C@@H](C)C[C@]2(O)[C@H](OC(C)=O)[C@@]2(C)[C@@H]3CC(C)(C)C(=O)[C@]3(OC(C)=O)C[C@@]12C` reads “inactive”.

On to `C/C=C/C=C/C(CC(=O)O)Nc1ccc(C=O)cc1` (stereo not drawn), for which the Potency result is “inactive”. With `C/C=C1/[C@H](O[C@@H]2O[C@H](CO)[C@@H](O)[C@H](O)[C@H]2O)OC=C(C(=O)OC)[C@H]1CC(=O)O[C@@H]1O[C@H](CO)[C@@H](O)[C@H](O)[C@H]1O`, the Potency result was “inactive”.

`CC(C)(O)C1CCC2(C)C3C(O)C4C(C13)C42CO` (stereo not drawn): the Potency entry was “inactive”. On to `COC(=O)C1=CO[C@@H](O[C@@H]2O[C@H](CO[C@@H]3O[C@H](COC(=O)/C=C/c4ccc(O)cc4)[C@@H](O)[C@H](O)[C@H]3O)[C@@H](O)[C@H](O)[C@H]2O)[C@@H]2C(CO)=CC[C@H]12`, for which the Potency result is “inactive”. On to `C/C=C/C1=CC2=C(CO1)C(=O)[C@](C)(O)[C@H](OC(=O)c1c(O)cc(OC)c(O)c1C)C2`, for which the Potency result is “inactive”. The same measure, in the same setting: the result for `Cc1cc(O)c(C(C)C)cc1O[C@@H]1O[C@H](CO)[C@@H](O)[C@H](O)[C@H]1O` reads “inactive”; that for `CC(C)NC[C@H](O)COc1ccc(CCOCC2CC2)cc1`, “inactive”; that for `CC1(C)CC[C@]2(C(=O)O)CC[C@]3(C)C(=CCC4[C@@]5(C)CC[C@H](O[C@@H]6O[C@H](C(=O)O)[C@@H](O)[C@H](O)[C@H]6O)C(C)(CO)C5CC[C@]43C)C2C1` (stereo partly drawn), “inactive”. On the same count and under the same terms, next, `C=C1CCC2C(C)(C(=O)O)CC(O)CC2(C)C1CC/C(C)=C/C(=O)O` (stereo not drawn): “inactive”; `CC12CCC3C(C)(C)C(O)CCC3(C)C1Cc1c(oc(C(=O)O)cc1=O)O2` (stereo not drawn): “inactive”; `OC[C@H]1O[C@@H](Oc2ccc3c(c2)OC[C@H]2c4cc5c(cc4O[C@@H]32)OCO5)[C@H](O)[C@@H](O)[C@@H]1O`: “inactive”. `C=C[C@H]1[C@H](O[C@@H]2O[C@H](CO[C@@H]3OC[C@](O)(CO)[C@H]3O)[C@@H](O)[C@H](O)[C@H]2O)OC=C2C(=O)OCC[C@H]21`: the Potency entry was “inactive”. Still for that read-out and setting: next, `CC(=O)OC[C@]1(O)[C@H]2[C@H](OC(=O)CC(C)C)OC=C(CO[C@@H]3O[C@H](CO)[C@@H](O)[C@H](O)[C@H]3O)[C@H]2C[C@@H]1O`: “inactive”; `Clc1ccc2c(c1)C1=NCCN1c1c(-c3noc(C4CC4)n3)ncn1-2`: “inactive”.

Regarding `O=C(/C=C/c1ccc(O)c(O)c1)OCc1ccccc1O[C@@H]1O[C@H](CO)[C@@H](O)[C@H](O)[C@H]1O`, the Potency result was “inactive”. Same read-out and setting: next, `COCCCNCC1COc2ccccc2O1` (stereo not drawn): “inactive”; `OCc1ccccc1O[C@@H]1O[C@H](CO)[C@@H](O)[C@H](O)[C@H]1O`: “inactive”. On to `CC(=O)C1CCC2(C)C3=C(CCC12C)C1(C)CCC(=O)C(C)(C)C1CC3` (stereo not drawn), for which the Potency result is “inactive”. The same measure, in the same setting: the result for `CC1=CC(=O)C2C(C)(C)CC(O)CC2(C)C1CO` (stereo not drawn) reads “inactive”; that for `CC[C@H](C)[C@@H]1NC(=O)[C@H](Cc2ccc(OC)cc2)NC(=O)CCCSC[C@@H](C(=O)N2CCC[C@H]2C(=O)N[C@@H](CC(C)C)C(=O)NCC(N)=O)NC(=O)[C@H](CC(N)=O)NC(=O)[C@H](CCC(N)=O)NC1=O` (Y(Me)IQNCPLG-NH2; linker N-5 via X6), “inactive”; that for `CN1C(=O)c2ccccc2NC(=O)[C@]12O[C@@H]2c1cccc(O)c1`, “inactive”.

Turning to `CCCC1=CC2=C(CO1)C(=O)C(C)(OC(=O)c1c(C)cc(OC)cc1O)C(O)C2` (stereo not drawn), the Potency result was “inactive”. Take `CC1(C)C(=O)C(C)(C)c2cc(C(=O)Nc3ccc(C(=O)O)cc3)ccc21`: the Potency entry was “inactive”.

In the case of `N#Cc1ccc2[nH]c(O)c(-c3ccc(CN4CCOCC4)cn3)c2c1`, the Potency entry was “inactive”. Still for that read-out and setting: next, `COC(=O)CC[C@@H](C)[C@H]1CC[C@H]2[C@@H]3CC(=O)[C@H]4C[C@H](OC(C)=O)CC[C@]4(C)[C@H]3CC[C@]12C`: “inactive”. Turning to `O=C(O)c1cc(O[C@@H]2O[C@H](CO[C@@H]3OC[C@@H](O)[C@H](O)[C@H]3O)[C@@H](O)[C@H](O)[C@H]2O)c2ccccc2c1O`, the Potency result was “inactive”.

In the case of `C=CCc1ccc(O[C@@H]2O[C@H](CO[C@@H]3O[C@H](CO)[C@@H](O)[C@H](O)[C@H]3O)[C@@H](O)[C@H](O)[C@H]2O)c(O)c1`, the Potency result was “inactive”. On to `C(#Cc1cccc(CN2CCOCC2)c1)CCN1CCCCC1`, for which the Potency result was “inactive”.

As for `C[C@H]1C[C@H]2[C@@H]3CCC4=CC(=O)C=C[C@]4(C)[C@@]3(F)[C@@H](O)C[C@]2(C)[C@@]1(O)C(=O)COP(=O)(O)O`, the Potency entry was “inactive”.

For the compound `C=CC(C)(O)CC/C=C(\C)C(=O)OCC1OC(OC2CCC3(C)C(CCC4(C)C3CC=C3C5CC(C)(C)C(O)CC5(C(=O)O)CCC34C)C2(C)C)C(O)C(OC2OC(CO)C(O)C(OC3OC(CO)C(O)C(OC4OC(COC5OC(CO)C(O)C(O)C5O)C(O)C(O)C4O)C3O)C2O)C1O` (stereo not drawn), the outcome is “inactive [at 9.73 µM]”. In the case of `CCC[C@@H]1C[C@@H](C(=O)N[C@@H]([C@H]2O[C@H](SC)[C@H](OP(=O)(O)O)[C@@H](O)[C@H]2O)[C@H](C)Cl)N(C)C1`, the Potency result is “inactive”. Consider `COC(=O)CC1(O)C(=O)Nc2ccccc21` (stereo not drawn), for which the Potency result was “inactive”.

Consider `CC12CC34C=CC(=O)C(C)(CCC(=O)O)C3C(CC1C4)O2` (stereo not drawn), for which the Potency result is “inactive”. Same read-out and setting: next, `CC(=C/C(=O)O)/C=C/[C@]1(O)[C@@]2(C)CO[C@]1(C)C[C@H](O[C@@H]1O[C@H](CO)[C@@H](O)[C@H](O)[C@H]1O)C2`: “inactive”.
